HCV inhibitor – blocks hepatitis C virus | Potency, µM (titrated, usually from 41.8 µM), for inactives: top-dose activity change, negative = inhibition, most hits filed as inhibitors | actives 3.4% (n = 340,000) | Huh7.5.1 HCVcc-Cre infection, luciferase reporter, 44 h
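Infectious HCVcc-Cre (~0.5 moi) was added to cells just after compound, with cells seeded 4 h earlier at 1,000 per well. Luciferase activity after 44 h culture reported infection; substrate was incubated 15 min at room temperature before reading.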
Sm TGR inh – blocks Schistosoma mansoni thioredoxin glutathione reductase; Q962Y6; purified TGR, DTNB reduction, TNB absorbance 405 nm; actives 3% (n = 360,000); Potency, µM (doses to about 114 µM), without a hit: at the top dose activity change, negative = inhibition, usual class: inhibitors; note: nearly all actives have a fitted effect of over 60% in size
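Kinetic colorimetric format: TGR-catalysed, NADPH-driven DTNB reduction monitored via TNB absorbance. Enzyme dispensed at 20 nM; compound exposure 15 min at room temperature before reaction start.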
LASV entry inh – inhibitors of Lassa virus binding or cell entry | Lassa virus pseudotype entry inhibition, cell reporter | Potency, µM (highest dose often 37.9 µM), for the others: at the highest dose activity change, negative = inhibition, actives largely listed as inhibitors | actives 1.2% (n = 300,000) | AID 540256; calls by dose curve; tested in HEK293 cells; note: nearly all actives have a fitted effect of over 50% in size
RE007 growth inh – less growth of the S. pombe RE007 Vpr strain | S. pombe RE007 Vpr strain, BacTiter-Glo ATP luminescence, 24 h | Potency, µM (doses to about 92.2 µM), for inactives: at the top dose activity change, negative = less growth, hits mostly inhibitors | actives 0.21% (n = 360,000); active = well fitted falling curve with a large enough effect; inconclusive = small, poorly fitted or top-dose-only effect; inactive = no such curve, though single readings can be large or run the other way; note: nearly all actives have a fitted effect of over 50% in size
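Fission yeast RE007 carrying one integrated HIV-1 vpr copy, seeded at OD 0.01 in PMG+AL medium with 23 nL pinned compound. Grown 24 h at 30 degrees; viability read by BacTiter-Glo luminescence after 5 min.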
FMDV antiviral – antivirals against foot and mouth disease virus | AID 1159524 | actives 1.2% (n = 410,000) | FMDV antiviral cell-based qHTS | Potency, µM (top dose mostly 57.9 µM), without a hit: top-dose activity change, negative = inhibition, usual class: inhibitors; calls by dose curve; tested in HEK293T cells; note: read-out not given here; nearly all actives have a fitted effect of over 45% in size
MARV entry inh – inhibitors of Marburg virus binding or cell entry; Marburg virus pseudotyped entry inhibition, cell reporter; Potency, µM (highest dose often 37.8 µM), without a hit: at the highest dose activity change, negative = inhibition, actives largely listed as inhibitors; actives 1.8% (n = 300,000); AID 540276; calls by dose curve; tested in HEK293 cells
An asterisk follows results filed as active; ? = inconclusive; / = not tested or not shown; [ ] = dose if it differs, or a comment. An excerpt weighted towards active compounds, which were near 7.2% of everything screened. Unless noted, calls come from the whole dose curve; as a rule, active = well fitted curve in the direction sought with a large enough effect; inconclusive = small, poorly fitted or top-dose-only effect, or another doubt; inactive = no such curve, though single readings can be large; an effect the other way counts as inactive or inconclusive. % is set by controls: 0 for no effect and ±100 for the full control effect; potency is the fitted concentration of half-maximal effect.

SMILES	HCV inhibitor	Sm TGR inh	LASV entry inh	RE007 growth inh	FMDV antiviral	MARV entry inh
CC(=O)c1c(C)[nH]c(C(=O)NCc2ccccc2Cl)c1C	13µM*	3%	5%	1%	16%	-7%
Cn1c(=O)c2c(nc(N3CCCCCC3)n2CC(O)COc2ccccc2)n(C)c1=O (configuration not stated)	9%	-8%	?	7%	?	9%
NC(N)=N/N=C(\N=Nc1ccccc1)c1ccc(Cl)cc1	?	/	16µM*	4%	9%	?
O=C(Nc1nc(-c2ccccn2)cs1)c1ccc(F)c(S(=O)(=O)N2CCOCC2)c1	3.5µM*	-6%	/	5%	?	/
CC(C)CNC(=O)c1ccc(COc2ccc(Cl)cc2Cl)o1	13µM*	-17%	11µM*	-19%	0%	-17%
CCOCCCNC(=O)C(=O)Nc1c2c(nn1-c1ccc(OC)cc1)CSC2	/	-2%	-27%[46.1 µM]	/	-13%	/
COC(CN(C(=O)CCl)C(C(=O)NC1CCCCC1)c1ccccc1C)OC (configuration not stated)	10µM*	7.1µM*	?	5%	?	?
Cn1c(SCc2cccc([N+](=O)[O-])c2)nc2ccccc2c1=O	-25%	-5%	-19%	38%	20µM*	?
O=C(NC(=S)Nc1cccc2ncccc12)c1ccco1	6%	14µM*	/	-4%	-7%	/
COc1ccccc1/C=C/c1ccc2cccc(O)c2n1	?	34%	-26%[46.1 µM]	-3%	-25%	?
O=S(Cc1ccc(Br)cc1)Cc1nnc(SCc2c(F)cccc2Cl)n1-c1ccccc1 (configuration not stated)	?	-3%	?	0%	35µM*	?
O=C1CC(Sc2ncccn2)C(=O)N1c1ccccc1 (configuration not stated)	11%	?	15%	-11%	-13%	-12%
Cc1nn2c(N3CCCC3)cc(C(C)C)nc2c1-c1ccccc1	14µM*	?	6%	-9%	-3%	-3%
O=C(NCC1CCCO1)C1=CC2=NC(=S)N(c3ccccc3)C(=O)C2C=C1 (configuration not stated)	/	/	/	/	/	-14%
Cc1cc(C)cc(OCC(=O)N2N=C(C(F)(F)F)CC2(O)C(C)(C)C)c1 (configuration not stated)	-5%	50µM*	-16%	23%	?	?
Cc1ccc(-c2nc(S(=O)(=O)c3ccc(C)cc3)c(SCC(=O)NC3CCCCC3)o2)cc1	/	2%	1%[46.1 µM]	/	16%	-5%[46.1 µM]
O=C1O/C(=C/Br)CCC1c1cccc2ccccc12 (configuration not stated)	/	/	21µM*	/	/	10µM*
Cc1ccc(-n2c(SCC(=O)Nc3c(C)cccc3C)nc(O)c(C)c2=O)cc1	/	0%	?	/	-16%	1%[46.1 µM]
COC(=O)[C@@H]1C[C@@H](NC(=O)c2cccc3c(C)c(C)[nH]c23)CN1Cc1cccc2ccccc12	/	/	/	/	-2%	/
NC(Cc1ccc(O)cc1)C(=O)NN=Cc1ccc(N(CCCl)CCCl)cc1 (configuration not stated)	?	/	4µM*	-21%	0%	1.3µM*
Cc1cccc(N(C(=O)CNC(=O)c2ccco2)C(C(=O)NC2CCCCC2)c2cccnc2)c1 (configuration not stated)	22%	-5%	-22%	-11%	-10%	25%[46.1 µM]
CCn1nc(C)c2c(-c3ccccc3)cc(=O)n(C(C)C(=O)NCc3cccc(OC)c3)c21 (configuration not stated)	/	0%	-21%[46.1 µM]	/	-19%	/
CCN(CC)CCN(C(=O)c1ccc(CN2CCCCC2)o1)C(C(=O)NC1CCCCC1)c1ccc(F)cc1 (configuration not stated)	?	9%	0%[46.1 µM]	3%	5%	5µM*
Cc1cc(N2CCOCC2)ccc1/C=C1\NC(=O)N(Cc2ccccc2)C1=O	?	1%	/	19%	-23%	/
S=C(NCC1CCCO1)N1CCN(c2nc(-c3ccccc3)cs2)CC1 (configuration not stated)	10µM*	-2%	?	4%	?	?
O=C(N/N=C/c1cc(Br)cc(Cl)c1O)c1ccc2c(c1)OCO2	13µM*	/	?	-27%	3%	?

Screening data as filed in PubChem BioAssay.
